L3MBTL1 inh = blocks human L3MBTL1 | Q9Y468 | AlphaScreen L3MBTL1–H3K9me1 peptide binding | Potency, µM (doses to about 57.1 µM), for inactives: at the top dose activity, negative = inhibition, most hits filed as inhibitors | 0.66% of 230,000 active; further: on the % scale 0 is the no-effect control and ±100 the full control effect; nearly all actives have a fitted effect of over 60% in size
Target sequence (Q9Y468 whole entry, looked up): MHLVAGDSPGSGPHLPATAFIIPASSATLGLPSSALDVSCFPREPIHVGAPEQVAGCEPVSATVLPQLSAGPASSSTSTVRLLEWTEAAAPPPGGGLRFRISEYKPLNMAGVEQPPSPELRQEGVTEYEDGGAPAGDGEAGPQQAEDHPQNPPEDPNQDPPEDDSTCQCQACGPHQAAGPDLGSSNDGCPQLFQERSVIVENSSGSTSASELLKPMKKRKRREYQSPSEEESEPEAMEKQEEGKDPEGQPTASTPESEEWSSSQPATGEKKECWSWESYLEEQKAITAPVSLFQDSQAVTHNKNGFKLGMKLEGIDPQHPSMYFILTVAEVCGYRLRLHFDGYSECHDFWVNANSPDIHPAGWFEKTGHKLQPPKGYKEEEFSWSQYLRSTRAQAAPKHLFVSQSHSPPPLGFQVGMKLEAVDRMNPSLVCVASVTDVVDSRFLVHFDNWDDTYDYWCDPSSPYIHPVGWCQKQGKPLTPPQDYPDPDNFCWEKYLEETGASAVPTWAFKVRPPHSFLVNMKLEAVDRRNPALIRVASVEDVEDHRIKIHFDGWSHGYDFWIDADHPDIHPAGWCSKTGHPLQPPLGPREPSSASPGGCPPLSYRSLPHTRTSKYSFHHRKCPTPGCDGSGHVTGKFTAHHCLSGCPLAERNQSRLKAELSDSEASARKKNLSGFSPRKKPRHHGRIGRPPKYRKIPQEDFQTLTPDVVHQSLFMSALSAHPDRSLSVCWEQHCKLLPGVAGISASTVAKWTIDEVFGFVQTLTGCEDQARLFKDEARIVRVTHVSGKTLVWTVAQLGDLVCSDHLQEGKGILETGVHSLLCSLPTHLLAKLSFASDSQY
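AlphaScreen assay: L3MBTL1 (50 nM final) was preincubated 30 min at room temperature with biotinylated H3(1-15)K9me1 peptide (75 nM final), then 30 min with library compounds; streptavidin donor and nickel chelate acceptor beads (10 ug/mL final) added, 30 min dark.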
BAZ2B inh = BAZ2B (human) inhibition. 4.4% of 360,000 active. Q9UIF8. Potency, µM (highest dose often 114 µM), without a hit: at the highest dose activity change, negative = inhibition, usual class: inhibitors. AlphaScreen BAZ2B-H3K14Ac peptide displacement; further: on the % scale 0 is the no-effect control and ±100 the full control effect; nearly all actives have a fitted effect of over 60% in size
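Complex of BAZ2B and biotin-H3K14Ac (50 nM apiece) forms over 30 min at RT, then faces library compounds up to 110 uM for another 30 min; AlphaScreen beads added, 20 min dark incubation, luminescence read.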
JMJD2A Tudor = blocks the human JMJD2A Tudor domain. O75164. AlphaScreen JMJD2A-Tudor / H3K4me3 peptide binding. Potency, µM (series often up to 114 µM), without a hit: at the highest dose activity change, negative = inhibition, most hits filed as inhibitors. 4.4% of 390,000 active; further: on the % scale 0 is the no-effect control and ±100 the full control effect; nearly all actives have a fitted effect of over 50% in size
HP1b chromo inh = HP1-beta chromodomain-methylated histone interaction inhibition. P83916. AlphaScreen HP1-beta / biotin-H3K9me3 peptide binding. Potency, µM (series often up to 114 µM), for inactives: at the highest dose activity change, negative = inhibition, actives largely listed as inhibitors. 0.56% of 390,000 active. AID 540317; further: nearly all actives have a fitted effect of over 70% in size
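AlphaScreen: HP1-beta (50 nM) preformed 30 min with biotin-H3(1-18)K9me3 peptide (50 nM) in PBS pH 7.4, 0.01% Tween-20. Compound added for 30 min at RT, then streptavidin donor/nickel chelate acceptor beads (10 ug/mL) for 30 min.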
G9a block = inhibitors of human histone lysine methyltransferase G9a; Q96KQ7; G9a H3K9 monomethylation, AlphaScreen, 2 h; Potency, µM (titrated, usually from 102 µM), for inactives: top-dose activity, negative = inhibition, actives largely listed as inhibitors; 8.8% of 350,000 active; AID 504332; further: on the % scale 0 is the no-effect control and ±100 the full control effect; nearly all actives have a fitted effect of over 75% in size
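Quantitative HTS format: methyltransferase activity on a biotin-tagged H3K9 peptide is measured by AlphaScreen, using a rabbit anti-monomethyl-H3K9 antibody with streptavidin donor and anti-IgG acceptor beads. Final levels are 20 nM enzyme, 500 nM peptide, 20 uM SAM; 2 h RT.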
Numbers without * were called inactive; u = inconclusive; x = no result given; [ ] = another dose, or the depositor's remark. Most compounds without a hit are left out; they make up all but 11% or so of the library. The call rests on the fitted dose curve; in most records, active means well fitted inhibition curve with a large enough effect; inconclusive means small, poorly fitted or top-dose-only effect; inactive means no such curve, though single readings can be large or run the other way. Potency means the concentration at half of the fitted maximal effect.

SMILES	L3MBTL1 inh	BAZ2B inh	JMJD2A Tudor	HP1b chromo inh	G9a block
Clc1cccc(-n2ncc3c(NCCCn4ccnc4)ncnc32)c1	x	28.2µM*	u	27.3%	-11.0%[59 µM]
O=C(CN1CCN(c2ccccc2O)CC1)Nc1cc([N+](=O)[O-])ccc1Cl	-15.9%	-35.1%	-34.5%	3.3%[57 µM]	44.7µM*
COc1ccc(CN(CCN(C)C)Cc2ccccc2)c(OC)c1	-9.7%	79.4µM*	2.51µM*	-38.6%	8.91µM*
COc1ccc(C(=O)Nc2nc(-c3nnn(-c4ccc(F)cc4F)c3C)ns2)cc1	x	-0.7%	-28.2%	6.6%	4.6%[59 µM]
CCCn1c(SCC(=O)NCC)nc2sc3c(c2c1=O)CCC3	x	3.7%	-11.6%	0.4%	22.9%
CCC(C)NC(=O)CSc1nc2cc3c(cc2c(=O)n1CCCCCC(=O)NCc1ccc(OC)cc1)OCO3 (stereo not drawn)	x	2.6%	-3.3%	35.4%	4.2%[59 µM]
O=C(C[n+]1ccc(-c2cc(C(=O)Nc3cccc(C(F)(F)F)c3)c3ccccc3n2)cc1)c1cccc([N+](=O)[O-])c1	u	x	-15.1%	u	50.1µM*
COc1ccc(OCC2c3cc(OC)c(OC)cc3CCN2C(=O)C(C)C)cc1 (stereo not drawn)	x	-36.6%	56.2µM*	-8.3%	u
CCc1ccc(C(=O)c2cn(Cc3ccccc3)c3cc(OC)c(OC)cc3c2=O)cc1	x	u	u	-5.1%	-29.6%[59 µM]
CCC(=O)Nc1nc(C)c(-c2csc(Nc3cccc(C(=O)O)c3)n2)s1	-23.2%	u	-21.2%	-18.5%	44.7µM*
Cc1ccc(O)c(N=Nc2ccc(S(=O)(=O)N3CCCC3)cc2)c1	x	3.98µM*	u	-3.6%	8.91µM*
Cc1ccccc1N(CC(=O)N/N=C/c1cc(Br)c(C)o1)S(C)(=O)=O	-4.9%	u	-24.3%	-9.5%	u
CCOC(=O)c1nc2sc3c(c2c(=O)[nH]1)CCCC3	-3.6%	10.3%	-10.2%	41.7%	26.8%[59 µM]
CCCC(=O)NC(c1cccs1)c1cc(Cl)c2cccnc2c1O (stereo not drawn)	-6.4%	-4.4%	-16.6%	45.4%	0.6%
CCC(C(=O)Nc1ccc(C(=O)OC)cc1)n1nc(-c2ccc(C)c(C)c2)ccc1=O (stereo not drawn)	x	-34.8%	-6.6%	32.8%	u
COC(=O)c1ccc(OCCCCN(C)Cc2ccccc2)cc1	-0.3%	56.2µM*	31.6µM*	u	10µM*
Cc1cc(C)c(OCC(=O)N(Cc2ccc(N(C)C)cc2)CC2CCCO2)c(C)c1 (stereo not drawn)	x	28.2µM*	39.8µM*	u	12.6µM*
COc1ccccc1-c1noc(-c2ccc(N3CCOCC3)c([N+](=O)[O-])c2)n1	x	-1.8%	-20.2%	23.5%	5.7%[59 µM]
CCOc1ccc(NC(=O)Cn2c(=O)n(CC(=O)NCc3ccccc3Cl)c(=O)c3sccc32)cc1	x	-1.1%	-15.4%	16.7%	0.7%[59 µM]
COc1ccc(CN2C(=O)c3cccnc3C2=O)cc1S(=O)(=O)NCc1ccccc1	x	u	-19.9%	19.7%	x
O=C(O)c1ccc(N2C(=O)CC(SC(=Nc3ccccc3)Nc3ccccc3)C2=O)cc1 (stereo not drawn)	8.4%	-4.6%	-14.6%	21.1%	17.0%
COc1ccccc1OCCSc1nc2ccccc2n1CCC(=O)O	8.2%	-2.2%	-11.6%	18.6%	x
CN1CCC23c4ccccc4NC1C21CCN(C)C3Nc2ccccc21	x	x	-21.1%	0.9%	x
Cc1ccccc1Cn1c(SCc2ccc(C(=O)NC3CCCCC3)cc2)nc2ccncc21	x	-1.8%	-23.6%	24.2%	u
CCC(=O)Nc1ccc(OCc2cc(C3Nc4ccccc4C(=O)N3Cc3ccccc3)ccc2OC)cc1 (stereo not drawn)	x	x	-35.4%	x	x
SMILES	L3MBTL1 inh	BAZ2B inh	JMJD2A Tudor	HP1b chromo inh	G9a block
CN(c1ncnc2onc(-c3cccc(Cl)c3)c12)C1CCCCC1	x	27.1%	29.1%	74.1%	23.4%[59 µM]
CO/N=C\CC(=O)Nc1ccc(Cl)cc1Cl	8.5%	6.7%	14.1µM*	3.2%	10.1%[59 µM]
C=C(C)C(=O)Nc1cccc(C2=NOC3(C2)C[C@H](C(N)=O)N(C(=O)COc2ccc(Cl)cc2)C3)c1 (stereo partly drawn)	x	6.31µM*	10µM*	10µM*	u
O=C(NNc1c(Cl)cccc1Cl)c1sccc1Cl	2.1%	-14.2%	-8.7%	72.5%	12.6µM*
COc1ccc(CCN=C(N)NS(=O)(=O)c2cc(F)ccc2F)cc1	x	-10.8%	-15.7%	25.2%	23.2%
CC(C)COc1ccc(C(=O)CCN2CCCCC2)cc1	-7.1%	-11.4%	-13.2%	55.3%	15.8µM*
O=C1NC(=O)C2C1C(c1cccs1)NN2Cc1ccccc1 (stereo not drawn)	8.7%	u	-28.1%	13.8%	50.1µM*
CC(=O)N1CCCc2cc(S(=O)(=O)NC(C(=O)NC3CCCCC3)C(C)C)ccc21 (stereo not drawn)	3.6%	-1.7%	-7.5%	22.8%	35.5µM*
Clc1ccc(OCc2nnc(SCc3nc4ccccc4[nH]3)n2Cc2ccco2)cc1	-2.2%	-31.2%	u	-7.6%	39.8µM*
CC1C(=O)N2CCCc3cc(NC(=O)C4CC4)cc1c32 (stereo not drawn)	3.1%	13.3%	-4.1%	-2.6%	-11.7%
CC(=C/C(=O)O)/C=C/c1ccco1	u	-9.1%	-17.9%	19.8%	39.8µM*
O=C1N(Cc2cccnc2)C[C@@H]2C[C@@H](c3cccc(Oc4ccccc4)c3)N3CCC[C@@]123	-17.2%	u	-35.2%	21.5%	12.6µM*
Cc1ccc(C)n1-n1c(C)nc2sc(-c3ccccc3)cc2c1=O	-19.2%	u	u	-21.6%	14.1µM*
O=C(Cn1ncc(Cl)c(Cl)c1=O)N1CCN(S(=O)(=O)c2ccc3ccccc3c2)CC1	-6.2%	11.2%	-4.2%	35.6%	44.7µM*
COc1ccc(C(=O)NNC2=CC(=O)CC(C)(C)C2)cc1OC	-2.4%	-30.1%	11.5%	20.8%	8.2%[59 µM]
CC(C)CCOc1ccc(C(=O)NCC(c2ccco2)N(C)C)cc1 (stereo not drawn)	x	-4.2%	-27.7%	-8.3%	50.1µM*
CC(=O)O[C@@]1(C(C)=O)CCC2C3C=C(C)C4=CC(=O)CCC4(C)C3CCC21C (stereo partly drawn)	x	x	x	x	-25.4%[2.33 µM]
CCN1CCN(C(=O)CCN(CC(C)C)c2nc(-c3cccs3)nc3ccccc23)CC1	x	x	-19.7%	x	x
O=C(NNc1c(Cl)cccc1Cl)c1ccno1	1.7%	-1.7%	-12.8%	41.4%	-15.6%[59 µM]
S=C(NN=C(c1ccccc1)c1ccccn1)N(Cc1ccccn1)Cc1ccccn1	x	x	12.6µM*	u	x
CCC1CCCCN1S(=O)(=O)c1ccc([N+](=O)[O-])cc1 (stereo not drawn)	-3.9%	u	-35.5%	-1.0%	70.8µM*
NC(=O)c1ccc2c(=O)n3c(-c4cc(Cl)c(N)c(Cl)c4)csc3nc2c1	x	u	70.8µM*	75.5%	u
Cc1ccc(CNC(=O)CN(c2ccc(Cl)cc2Cl)S(=O)(=O)c2ccccc2)cc1	x	-7.3%	-4.1%	35.5%	-27.1%[59 µM]
[O-]c1c[n+](-c2ccc(-[n+]3cc([O-])on3)cc2)no1	u	50.1µM*	u	u	-123.3%[59 µM]

Source: PubChem
